Screening results as filed in PubChem BioAssay.
G9a block: G9a (human) methyltransferase inhibition; Q96KQ7; G9a H3K9 monomethylation, AlphaScreen, 2 h; Potency, µM (top dose mostly 102 µM), for the others: at the top dose activity, negative = inhibition, actives largely listed as inhibitors; 350,000 compounds, 8.8% hits; AID 504332; further: on the % scale 0 is the no-effect control and ±100 the full control effect; nearly all actives have a fitted effect of over 75% in size
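Chemiluminescent proximity detection of H3K9 monomethylation, read after 10 min bead incubation in the dark. Reaction: 20 nM G9a, 500 nM biotin-H3K9 peptide, 20 uM SAM cofactor, 2 h, room temperature, following 15 min enzyme-compound preincubation.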
BAZ2B block: blocks human BAZ2B | Q9UIF8 | AlphaScreen BAZ2B-H3K14Ac peptide displacement | Potency, µM (top dose mostly 114 µM), inactives show at the top dose activity change, negative = inhibition, hits mostly inhibitors | 360,000 compounds, 4.4% hits | AID 504333; further: on the % scale 0 is the no-effect control and ±100 the full control effect; nearly all actives have a fitted effect of over 60% in size
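BAZ2B 50 nM plus b-H3(5-23)K14Ac 50 nM, PBS pH 7.4/0.01% Tween-20, 30 min RT; compound added (max 110 uM), 30 min RT; streptavidin donor/Ni-chelate acceptor beads 10 ug/mL final, 20 min dark; AlphaScreen read.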
L3MBTL1 block: blocks human L3MBTL1. Q9Y468. AlphaScreen L3MBTL1–H3K9me1 peptide binding. Potency, µM (series often up to 57.1 µM), for inactives: at the top dose activity, negative = inhibition, actives largely listed as inhibitors. 230,000 compounds, 0.66% hits. AID 485360; further: on the % scale 0 is the no-effect control and ±100 the full control effect; nearly all actives have a fitted effect of over 60% in size
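AlphaScreen assay: L3MBTL1 (50 nM final) was preincubated 30 min at room temperature with biotinylated H3(1-15)K9me1 peptide (75 nM final), then 30 min with library compounds; streptavidin donor and nickel chelate acceptor beads (10 ug/mL final) added, 30 min dark.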
JMJD2A Tudor: JMJD2A Tudor domain (human) inhibition; AlphaScreen JMJD2A-Tudor / H3K4me3 peptide binding; Potency, µM (series often up to 114 µM), inactives show top-dose activity change, negative = inhibition, usual class: inhibitors; 390,000 compounds, 4.4% hits; AID 504339; further: on the % scale 0 is the no-effect control and ±100 the full control effect; nearly all actives have a fitted effect of over 50% in size
Target sequence (O75164 whole entry, looked up, the tested form may be a part): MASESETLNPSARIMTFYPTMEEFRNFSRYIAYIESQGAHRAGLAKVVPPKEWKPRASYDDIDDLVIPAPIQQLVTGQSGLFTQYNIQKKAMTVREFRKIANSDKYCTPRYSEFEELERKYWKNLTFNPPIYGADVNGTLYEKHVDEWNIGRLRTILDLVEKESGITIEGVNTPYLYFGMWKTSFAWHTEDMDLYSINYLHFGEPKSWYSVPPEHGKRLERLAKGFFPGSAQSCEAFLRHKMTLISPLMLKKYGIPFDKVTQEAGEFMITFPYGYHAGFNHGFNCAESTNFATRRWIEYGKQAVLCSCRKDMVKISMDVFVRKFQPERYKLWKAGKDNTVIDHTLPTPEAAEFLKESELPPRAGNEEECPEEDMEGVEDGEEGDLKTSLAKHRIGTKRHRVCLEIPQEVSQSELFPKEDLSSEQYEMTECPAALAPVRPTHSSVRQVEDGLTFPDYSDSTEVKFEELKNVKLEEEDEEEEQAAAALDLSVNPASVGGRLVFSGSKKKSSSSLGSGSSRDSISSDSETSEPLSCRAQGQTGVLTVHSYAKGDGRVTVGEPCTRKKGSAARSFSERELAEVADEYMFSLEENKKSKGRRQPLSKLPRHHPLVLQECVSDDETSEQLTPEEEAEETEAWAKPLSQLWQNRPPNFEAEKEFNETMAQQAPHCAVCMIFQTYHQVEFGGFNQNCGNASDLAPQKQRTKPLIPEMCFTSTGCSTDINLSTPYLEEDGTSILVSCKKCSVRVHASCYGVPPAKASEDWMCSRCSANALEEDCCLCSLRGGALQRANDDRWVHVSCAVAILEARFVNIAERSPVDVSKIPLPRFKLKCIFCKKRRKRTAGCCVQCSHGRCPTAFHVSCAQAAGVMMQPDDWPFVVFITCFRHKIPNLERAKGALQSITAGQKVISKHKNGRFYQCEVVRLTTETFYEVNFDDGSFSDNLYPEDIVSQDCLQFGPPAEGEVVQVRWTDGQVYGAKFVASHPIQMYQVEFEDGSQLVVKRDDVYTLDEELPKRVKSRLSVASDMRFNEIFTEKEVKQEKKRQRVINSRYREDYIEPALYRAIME
HP1b binding inh: inhibitors of HP1-beta chromodomain binding to methylated histone tails; P83916; AlphaScreen HP1-beta / biotin-H3K9me3 peptide binding; Potency, µM (titrated, usually from 114 µM), for inactives: top-dose activity change, negative = inhibition, hits mostly inhibitors; 390,000 compounds, 0.56% hits; AID 540317; further: nearly all actives have a fitted effect of over 70% in size
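HP1-beta protein (50 nM final) preincubated 30 min at room temperature with biotinylated H3(1-18)K9me3 peptide (50 nM) in PBS pH 7.4, 0.01% Tween-20, then compound added for 30 min. AlphaScreen streptavidin donor/nickel chelate acceptor beads (10 ug/mL final), 30 min dark, luminescence read.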
GLS inhibitor: glutaminase GLS (human) inhibition; Potency, µM (series often up to 45.5 µM), inactives show at the highest dose activity change, negative = inhibition, hits mostly inhibitors; O94925; 410,000 compounds, 0.21% hits; GLS enzymatic activity, qHTS titration; further: on the % scale 0 is the no-effect control and ±100 the full control effect
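Coupled fluorescence readout: glutamate oxidase/HRP/Amplex Red detect glutamate formed by hKGA from L-glutamine (1 mM solution added). Buffer 45 mM KH2PO4 pH 8.2, 0.02% Tween-20; reads at t0 and 30 min RT.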
The depositor's hits bear a star; ? = inconclusive; . = no result given; [ ] = remark or other dose. This is a sample that favours compounds with a hit; in the whole collection about 10% have one here. The call rests on the fitted dose curve; in most records, active means well fitted curve in the direction sought with a large enough effect; inconclusive means small, poorly fitted or top-dose-only effect, or another doubt; inactive means no such curve, though single readings can be large; an effect the other way counts as inactive or inconclusive. Potency means the concentration at half of the fitted maximal effect.

SMILES | G9a block | BAZ2B block | L3MBTL1 block | JMJD2A Tudor | HP1b binding inh | GLS inhibitor
CCOc1ccccc1NC(=O)c1c(NCc2ccc(C)o2)sc2c1CCC(C)C2 (stereo unspecified) | -45%[59 µM] | 2% | . | -7% | 37% | 12%
CCc1cnc2c(c1SCc1c(F)cccc1Cl)c(=O)n(C)c(=O)n2C | 7%[59 µM] | -3% | . | -11% | 8% | -9%
COc1ccc(OCC(=O)NC(=S)Nc2ccc(S(=O)(=O)Nc3cc(OC)nc(OC)n3)cc2)cc1 | -50%[59 µM] | -25% | -4% | -1% | 15% | 19%
O=C(OCC#CCSc1nnc(-c2ccccc2)o1)c1ccc(F)cc1 | . | . | . | 79% | . | .
CCCCOC(=O)n1c(=O)oc2ccccc21 | 7%[59 µM] | 10% | . | 0% | 29% | 7%
O=c1c2ccccc2c(C=Nc2cccc(S(=O)(=O)NCc3ccco3)c2)c(O)n1-c1ccc(Cl)cn1 | 28µM* | 27% | 6% | -14%[57.1 µM] | -11% | 21%
CC1CCN(S(=O)(=O)c2cc(F)ccc2CN2C(=O)c3cccnc3C2=O)CC1 | -2% | 56µM* | . | -2% | 56% | -6%
COc1ccc(CCC(C(O)C(F)(F)F)S(=O)c2ccccc2)cc1 (stereo unspecified) | ? | 8% | 1% | 40µM* | 5% | 5%
CN1CCc2c(sc3nc(NN)n(Cc4ccccc4)c(=O)c23)C1 | 45µM* | ? | -5% | ? | -20% | ?
O=C(Cn1ncc2c3ccccc3n(Cc3cccc(Cl)c3)c2c1=O)N1CCCCC1 | -22%[59 µM] | -17% | . | -24% | 22% | -4%
CCOC(=O)c1c(-c2ccccc2)oc2cc(Br)c(OCc3ccccc3)cc12 | 9%[59 µM] | 0% | . | 44% | 75% | 7%
Cc1ccc2[nH]c(O)c(N=Nc3ccccc3[N+](=O)[O-])c2c1 | . | . | . | -22% | 12% | -1%
c1ccc(CSc2nnc(C3CCNCC3)o2)cc1 | -5%[59 µM] | -16% | . | 2% | 61% | 5%
COc1cccc(CNS(=O)(=O)c2ccc(-n3cnnn3)c(C)c2)c1 | 2% | -1% | . | -8% | 48% | -3%
CCCSc1ncc(Cl)c(C(=O)Nc2ccc(S(=O)(=O)N3CCCC(C)C3)cc2)n1 (stereo unspecified) | -27%[59 µM] | -19% | . | -4% | 18% | 1%
Cc1cc(-c2ccccc2)nc2oc(C(=O)NN)c(N)c12 | 24%[59 µM] | -20% | -8% | -21% | 37% | -8%
Cc1c(N/C=C(\Cl)C(=O)C(F)(F)F)c(=O)n(-c2ccccc2)n1C | 25µM* | ? | . | -16% | 8% | -23%
COc1ccc(OC)c(CNC(=O)Cn2ncc3c([nH]c4ccc(C)cc43)c2=O)c1 | -7%[59 µM] | 8%[57.1 µM] | . | -12% | 2% | 0%
CC/C(=N/Nc1ccccc1Cl)c1cnnc(-c2ccccc2)n1 | ? | 0% | -13% | ? | -6% | 0%
Cc1ccc(N=c2c([N+](=O)[O-])nn(-c3ccc4c(c3)OCCO4)n2O)c(Cl)c1 | 45µM* | -27% | -7% | . | . | .
CCOC(=O)CNC(=O)N1CCc2cc(S(=O)(=O)N3CCC(C)CC3)ccc21 | -1%[59 µM] | 4% | . | -10% | 17% | -4%
CCOc1ccc(-n2c(CCC(=O)O)ccc2-c2ccc(Br)cc2)cc1 | 10µM* | 40µM* | . | ? | ? | -5%
C=C1CCC[C@]2(C)C[C@H]3OC(=O)C(CNCCN(CC)CC)[C@H]3CC12 (stereo partly specified) | 27%[0.501 µM] | 25µM* | . | 1.8µM* | ? | -18%
CCC(=O)Nc1ccc2c(c1)nc1n2CCN(CCOC)C1 | 32µM* | -14% | . | 1% | 63% | -13%
Cc1ccccc1C(=O)Nc1cccc(C(=O)N/N=C/c2cc(Cl)cc([N+](=O)[O-])c2O)c1 | 32µM* | 22µM* | . | 50µM* | ? | 3%
SMILES | G9a block | BAZ2B block | L3MBTL1 block | JMJD2A Tudor | HP1b binding inh | GLS inhibitor
Oc1ccc(-c2cn3c(n2)SCC3)cc1 | 8.9µM* | -11% | . | -28% | 1% | 9%
COc1cccc(C2C(=O)c3ccccc3C2=O)c1 | 50µM* | -28% | -3% | 2% | 26% | -10%
COc1cc2c(cc1OC)C1(Nc3c-2c(-c2ccccc2)nn3-c2ccccc2)C(=O)Nc2ccccc21 (stereo unspecified) | 79µM* | ? | . | ? | -33% | 16%
O=S(=O)(c1ccc(Cl)cc1)N(CCCN1CCOCC1)Cc1cccs1 | 28µM* | 50µM* | . | 8.9µM* | 15% | -5%
O=[N+]([O-])c1cccc(/C=N/N2CCN(Cc3ccc(Cl)cc3)CC2)c1 | . | 20µM* | -24% | 50µM* | ? | -6%
CCc1ccc(N=c2c([N+](=O)[O-])nn(-c3ccc4c(c3)OCCO4)n2O)cc1 | 18µM* | 25µM* | . | 32µM* | ? | 6%
Cc1sc(-n2c(C)cc(/C=N/n3cnnc3)c2C)c(C#N)c1C | 8.9µM* | ? | -4% | ? | -36% | -21%
COc1ccc(Cn2c(C(=O)O)c(CNCCc3ccccc3Cl)c3ccc(C)cc32)cc1 | ? | ? | . | ? | ? | 8%
CCn1c(-c2cc(-c3cc(OC)ccc3OC)nc3ccccc23)n[nH]c1=S | 3.5µM* | ? | . | 20µM* | 28% | -10%
CCOC(=O)c1c(S(=O)(=O)NCC(=O)N2CCN(c3cccc(Cl)c3)CC2)c(C)n(C)c1C | -27%[59 µM] | -21% | . | -35% | 14% | 0%
O=C(COc1ccccc1F)Nc1ccccc1OCc1cc(=O)n2ccccc2n1 | 7%[59 µM] | 0% | . | -7% | 14%[57 µM] | -12%
CN1CCN(CCNC(=O)c2cnn(-c3ccc(Cl)cc3)c2C2CCN(C(=O)OC(C)(C)C)CC2)CC1 | -4%[59 µM] | 6%[57.1 µM] | . | -2% | 38% | -7%
CC1CCCCN1c1ccc(N)cc1C(N)=O (stereo unspecified) | ? | -23% | -2% | -8% | 15% | 2µM*
Cc1ccnn1C(C)C(=O)O (stereo unspecified) | 50µM* | -21% | 9% | -30% | -1% | 1%
COC(=O)c1ccc(CC(=O)c2nc3ccccc3s2)cc1 | 11%[59 µM] | -3% | 6% | ? | -5% | -12%
CCCSc1nc(-c2ccc(OC)cc2)cc(-c2ccccc2OC)c1C#N | 1.8µM* | 22% | . | 22% | -39% | -4%
CCC(CC)C(=O)Nc1nnc(S(=O)(=O)N(C)c2cc(C)cc(C)c2)s1 | -36%[59 µM] | ? | . | -15% | 27% | -13%
CC(=O)NC1[C@H](O)C[C@@](O)(C(=O)O)O[C@H]1[C@H](O)[C@H](O)CO (stereo partly specified) | -8%[12.7 µM] | . | . | . | . | 7%
C#CCOCCOCCOCCNc1nc(N2CCN(C(=O)[C@H](CCC(=O)O)n3cc([C@@H](N)CCCCN)nn3)CC2)nc(N2CCN(C(=O)[C@H](CCCCN)n3cc([C@@H](N)CC(N)=O)nn3)CC2)n1 | . | . | -3% | 50µM* | 34% | -5%
CCOC(=O)c1c(-c2ccc(C)cc2)csc1NC(=O)c1cc(=O)c2cc(C)ccc2o1 | ? | ? | . | 56µM* | ? | -11%
O=C(C1=C(O)C(=O)N(CCCn2ccnc2)C1c1ccccc1)c1ccco1 (stereo unspecified) | . | -18% | . | -9% | 28% | 17%
